The whole screen tested about 75,000 compounds, of which about 5,700 (7.6%) were called active. About 7% were inconclusive and are not listed. The call rests on the fitted dose curve; in most records, active means well fitted inhibition curve with a large enough effect; inconclusive means small, poorly fitted or top-dose-only effect; inactive means no such curve, though single readings can be large or run the other way. Many of the other results were omitted from the sample, so actives are more common in it than they were.
molecular target: 3-hydroxyacyl-CoA dehydrogenase type-2 (Homo sapiens) (UniProt Q99714); assay: qHTS Assay for Inhibitors of HSD17B4, hydroxysteroid (17-beta) dehydrogenase 4; settings: recombinant HSD17B10, NADH fluorescence kinetic; series mostly up to 57.1 µM; activity change, negative = inhibition: at the top concentration;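 further: the protocol describes HADH2 (HSD17B10) and not the HSD17B4 of the title; nearly all actives have a fitted effect of over 70% in size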
In short: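 20 nM HADH2, pH 9.0 Tris/Tween; cpd preinc 15 min RT; start w/ 1 mM NAD+ + 90 uM b-hydroxybutyryl-CoA; kinetic fluor ex360/em450 q30s x 4 min; delta last-first.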
On the % scale 0 is the no-effect control and ±100 the full control effect; potency means the concentration at half of the fitted maximal effect.

Compound | activity change, negative = inhibition | Potency
COCCn1nnnc1C(c1cc2ccc(OC)cc2[nH]c1=O)N1CCc2ccccc2C1 (centres undefined) | -12% (inactive) | –
C[C@@H]1/C=C\CC(=O)OC[C@H]2O[C@@H](C=C[C@@H]2O)[C@H](C)/C=C\CC(=O)OC[C@H]2O[C@H]1C=C[C@@H]2O | -0.26% [at 11.4 µM] (inactive) | –
C/C(CCN1CCc2nc(-c3ccccc3)c(-c3ccccc3)cc2C1)=N\O[C@@H](C)c1cn([C@@H]2COC[C@@H]2O)nn1 | 2.35% [at 11.4 µM] (inactive) | –
CCCC(C(=O)N1CCOCC1)N1C(=O)C2C3C=CC(C3)C2C1=O (centres undefined) | 3.68% (inactive) | –
O=C1c2ccccc2-c2ncnc3c(N4CCOCC4)cc(N4CCOCC4)c1c23 | 0.627% (inactive) | –
COC(=O)c1cc(S(=O)(=O)NC2CCN(Cc3ccccc3)CC2)cn1C | -3.37% (inactive) | –
COCCNc1ncnc2ccc(-c3ccccc3CN(C)C)cc12 | 4.95% (inactive) | –
Cc1ccc(Cn2ccc(NC(=O)c3cc(C(C)C)on3)n2)cc1 | -3.93% (inactive) | –
O=C1c2cccnc2C(=O)N1Cc1cccs1 | 5.59% (inactive) | –
COc1ccc(Oc2ncc3nc(C)c(=O)n(-c4ccccc4)c3n2)cc1 | 4.75% (inactive) | –
O=C(O)CCC(=O)N(Cc1ccco1)c1nc(-c2ccccc2)cs1 | 1.5% (inactive) | –
COc1ccc2c3c(c(=O)oc2c1OCC(=O)C(C)(C)C)CCCC3 | – | 25.1 µM (active)
O=C(c1cc(C(F)(F)F)cc(C(F)(F)F)c1)N1CCC2(CC1)CN(c1ccncc1)C2 | 9.32% (inactive) | –
COc1cccc(-c2nc3cc(C)ccc3o2)c1 | – | 25.1 µM (active)
CCN1CCCC1CNC(=O)Cn1cnc2ccc(S(=O)(=O)N3CCC(C)CC3)cc2c1=O (centres undefined) | 0.495% (inactive) | –
O=C(Nc1ccccc1N1CCCCC1)c1cccc(F)c1 | -4.57% (inactive) | –
COC(=O)[C@H](C(C)C)n1c(C)c(C(C)=O)c(C(C)=O)c1C | 0.196% (inactive) | –
O=C(c1cn(-c2ccccc2)nc1-c1cccnc1)N1CCCCC1 | -4.88% (inactive) | –
COc1ccc(C(=O)N2CCC3(CC2)CCN(c2ccccn2)CC3)cc1 | – | 25.1 µM (active)
CC(C)(C)Nc1c(N)c(=O)oc2ccccc12 | 0.0117% (inactive) | –
C[C@]12C=CC(=O)C=C1CC[C@@H]1[C@@H]2C(=O)C[C@@]2(C)[C@H]1CC[C@]2(O)C(=O)CO | – | 15.8 µM (active)
CC1CCCN(Cc2nc3c(c(=O)n(C)c(=O)n3C)n2CC(=O)c2ccccc2)C1 (centres undefined) | -10.4% (inactive) | –
O=C(NC1CCN(Cc2ccccc2)CC1)c1ccccc1F | 12.8% (inactive) | –
O=C1CN(C(=O)COC(=O)C2CC(=O)N(Cc3ccco3)C2)c2ccccc2N1 (centres undefined) | -2.17% (inactive) | –
CCCN1C(=O)C(NC(C)=O)c2cc(OC)ccc21 (centres undefined) | -3.97% (inactive) | –
COc1cc(-c2nnc(Cn3cc(C(F)(F)F)ccc3=O)o2)cc(OC)c1OC | -1.71% (inactive) | –

Compound | activity change, negative = inhibition | Potency
O=C(COC(=O)CCC(=O)c1cccs1)NCc1ccco1 | – | 25.1 µM (active)
COC(=O)Nc1c(C)n(C)n(-c2ccccc2)c1=O | -2.47% (inactive) | –
CCOc1ccccc1C1C(C(=O)OC)=CN(C)C=C1C(=O)OC | – | 25.1 µM (active)
CCOC(=O)c1cc2cc(C)ccc2[nH]1 | -29.8% (inactive) | –
O=c1cc(Cn2nnc(-c3ccc(Cl)cc3)n2)nc2sccn12 | -10.6% (inactive) | –
CC(C)c1nc2oc3c(N4CCN(C)CC4)ncnc3c2c2c1CCC2 | 11.4% (inactive) | –
CCN(Cc1cc2cc(C)ccc2[nH]c1=O)S(=O)(=O)c1ccccc1 | -5.26% (inactive) | –
COC(=O)[C@@]1(Cc2ccccc2)[C@H]2c3cc(C(=O)N4CCCC4)n(Cc4ccc(C)o4)c3C[C@H]2CN1C(=O)c1ccccc1 | 11.8% (inactive) | –
COc1cc(C2C(C(=O)c3ccc(C)o3)=C(O)C(=O)N2Cc2cccnc2)ccc1O (centres undefined) | -28.4% (inactive) | –
O=c1[nH]c(-c2cccs2)nc2ccccc12 | -2.67% (inactive) | –
CC12CN3CC(C)(CN(C1)C3c1ccc(Cl)cc1Cl)C2=O (centres undefined) | 4.79% (inactive) | –
CC1C(c2ccccc2)=[N+]([O-])C2(CCCC2)N1O (centres undefined) | -1.86% (inactive) | –
CCOC(=O)CSc1nnc(CNC(=O)c2ccco2)n1-c1ccc(F)cc1 | -1.04% (inactive) | –
COc1ccc2[nH]cc(CCNc3nc(-c4cccc(NS(C)(=O)=O)c4)nc4ccccc34)c2c1 | -12.8% (inactive) | –
COC(=O)[C@@]1(Cc2ccc(F)cc2)[C@H]2c3cc(C(=O)N4CCCC4)n(Cc4ccc(OC(F)(F)F)cc4)c3C[C@H]2CN1C(=O)c1ccccc1 | 3.57% (inactive) | –
C=CCn1c(COc2ccccc2C)nnc1SCC(=O)O | 5.36% (inactive) | –
CCCn1c(C(O)c2ccc(OCC)cc2)nc2ccccc21 (centres undefined) | 4.24% (inactive) | –
O=C(CSc1nnc(-c2ccco2)n1-c1ccccc1)NCCc1ccccc1 | -6.42% (inactive) | –
Cc1nc2cnc(N3CCN(C)CC3)nc2n(C[C@H]2CCCO2)c1=O | – | 31.6 µM (active)
COc1ccccc1C(=O)Oc1ccc(N2C(=O)CCC2=O)cc1 | -11.2% (inactive) | –
COC(=O)c1ccc(C23CC4(C2)[C@H](CN(Cc2cccnc2)[C@@H]4c2ccccc2)C3c2ccc(Cl)nc2)cc1 (some centres undefined) | 15% (inactive) | –
Cc1ccc(S(=O)(=O)N(C)CC(=O)N2CCc3ccccc32)cc1 | -7.67% (inactive) | –
Cn1c(C(=O)N2CCC(C(N)=O)CC2)cc2c(=O)n(C)c3ccccc3c21 | -10.8% (inactive) | –
COC(=O)CC1C(C)(C)C(OC(C)=O)C2CC3=C4CC(=O)OC(c5ccoc5)[C@]4(C)CCC3[C@@]1(C)C2=O (some centres undefined) | -4.16% (inactive) | –
O=C(Nc1ccncc1)c1cc2ccccc2o1 | 10.3% (inactive) | –
CC(C)[C@@H](OCc1ccccc1)[C@H](C)/C=N\OC[C@@H](C)[C@H](OCc1ccccc1)C(C)C | 2.53% [at 11.4 µM] (inactive) | –

Compound | activity change, negative = inhibition | Potency
CC(Sc1nc2ccccc2c(=O)n1Cc1ccco1)C(=O)c1ccccc1 (centres undefined) | 7.76% (inactive) | –
CCOC(=O)Cc1csc(NC(=O)Nc2ccccc2)n1 | 5.37% (inactive) | –
COc1ccc(Oc2ncc3nc(-c4ccc(F)cc4)c(=O)n(C)c3n2)cc1 | – | 31.6 µM (active)
CCOC(=O)N1CCN(Cc2nc3c(c(=O)n(C)c(=O)n3C)n2Cc2ccccc2)CC1 | 12.7% (inactive) | –
CCOC(=O)CCc1c(C)c2ccc(OCc3nn[nH]n3)c(C)c2oc1=O | – | 31.6 µM (active)
O=C(c1ccco1)N1CCN(c2cccc(Cl)c2)CC1 | -3.52% (inactive) | –
CCOC(=O)c1c(CN2CCOCC2)n(-c2ccccc2)c2ccc(O)cc12 | -11.3% (inactive) | –
Cn1cc(-c2nc3cnc(N4CCNCC4)nc3n(CCC#N)c2=O)c2ccccc21 | -6.12% (inactive) | –
CCCCNc1nc(C)nc2c1nc(-c1ccccc1)n2CCCCN(CC)CC | – | 25.1 µM (active)
COC(=O)[C@@H]1C[C@@]2(O)[C@H](O)[C@H](O)[C@H](O)C[C@H]2N1CC1CCCCC1 | 6% (inactive) | –
COc1ccc(OC)c(C(=O)CSc2nnc(-c3cccs3)o2)c1 | – | 31.6 µM (active)
CC(=O)C1C(c2ccc(Cl)cc2)NC(=O)NC1(O)C(F)(F)F (centres undefined) | 0.683% (inactive) | –
CCOc1ccc(-c2nnc3ccc(SC)nn23)cc1 | -6.07% (inactive) | –
CC(C(=O)Nc1ccccc1-c1ccccc1)N1CCOCC1 (centres undefined) | 12.3% (inactive) | –
COC(=O)c1ccc2c(=O)n(CC3CCCO3)c(=S)[nH]c2c1 (centres undefined) | -2.48% (inactive) | –
Cc1c2cn[nH]c(=O)c2c(C)n1Cc1ccc(F)cc1 | -2.15% (inactive) | –
CCC(C)(C)N=C(NC#N)Nc1cccnc1 | -14.3% (inactive) | –
COc1ccc(-c2nnc(SCC(=O)c3cccs3)o2)c(OC)c1 | -0.925% (inactive) | –
CCOc1cccc(=O)c2c(C)n(CC3CCCO3)c(C)c12 (centres undefined) | -1.23% (inactive) | –
O=S(=O)(CCc1nc2ccccc2o1)c1ccc(Cl)cc1 | 0.596% (inactive) | –
CC(=O)N(CN1C(=O)C2CC=CCC2C1=O)c1cccc(Cl)c1 (centres undefined) | 6.21% (inactive) | –
CSc1ccc(-c2c(C#N)c(N)nc3c2c(C)nn3-c2ccccc2)cc1 | – | 31.6 µM (active)
COc1ccc(NC(=O)CN2CCN(S(=O)(=O)c3ccc(F)cc3)CC2)cc1Cl | 10.4% (inactive) | –
CC(=O)Oc1ccccc1C(=O)Nc1ncc([N+](=O)[O-])s1 | -2.68% (inactive) | –
O=C(NCc1ccc2c(c1)OCO2)C1CCCN(S(=O)(=O)c2cccs2)C1 (centres undefined) | 6.03% (inactive) | –
COCCN(CC(=O)Nc1ccccc1C)S(=O)(=O)c1ccc(S(=O)(=O)N2CCCC2)cc1 | -15% (inactive) | –

Compound | activity change, negative = inhibition | Potency
O=C(CN(CC1CCCO1)C(=O)CNS(=O)(=O)c1ccccc1)NCc1ccccc1 (centres undefined) | 3.8% (inactive) | –
CCN1CCN(Cc2nc3c(c(=O)n(C)c(=O)n3C)n2CC(=O)c2ccccc2)CC1 | – | 25.1 µM (active)
Cc1cc(NS(=O)(=O)c2ccccc2)no1 | 3.57% (inactive) | –
COC(=O)[C@@H]1C[C@@]2(O)[C@H](O)[C@H](O)[C@H](O)C[C@H]2N1Cc1ccc(C)s1 | 3.78% (inactive) | –
C[C@@H](Nc1nc(-c2ccccc2)nc2c1oc1ccccc12)C(=O)O | -5.05% (inactive) | –
O=C1CC(c2cccc(Br)c2)C2=C(CCCC2=O)N1 (centres undefined) | 11.3% (inactive) | –
Cc1ccc(Cn2c(NC(=O)c3ccco3)nc3ccccc32)cc1 | – | 15.8 µM (active)
O=C(COc1ccc(S(=O)(=O)NCCc2ccccc2)cc1)N1CCCC1 | -0.347% (inactive) | –
CCOc1nc(OCC)nc(-n2cc(-c3ccccc3)nn2)n1 | -3.82% (inactive) | –
CC(=O)N1CCC(C(=O)Nc2nc(-c3ccccc3)ns2)CC1 | – | 10 µM (active)
COC1C[C@@H](O[C@@H]2C(C)C(=O)OC(C)C(C)C(O)C(C)C(=O)[C@@]3(CO3)CC(C)C(OC3OC(C)CC(N(C)C)C3O)C2C)OC(C)[C@@H]1O (some centres undefined) | -6.38% (inactive) | –
COc1ccc(OCC(=O)N2CCOCC2)cc1 | 8.6% (inactive) | –
CCOC(=O)c1cc2ccccc2nc1C | 0.969% (inactive) | –
CCOC(=O)c1sc(=S)n2c1[nH]c(=O)c1ccc(C(=O)OC)cc12 | – | 20 µM (active)
CCCc1[nH]nc2c1C(C1CC=CCC1)C(C#N)=C(N)O2 (centres undefined) | -17.4% (inactive) | –
COc1ccc(-c2cc(C(F)(F)F)n3nc(C(=O)N4CCOCC4)c(Cl)c3n2)cc1 | -20.7% (inactive) | –
Cc1cc(NC(=O)CSCc2nc(-c3cccc(Cl)c3)oc2C)no1 | -6.97% (inactive) | –
Cc1ccc(NC(=O)c2cccc(N(C)C)c2)cc1NC(=O)c1ccc(O)cc1 | – | 31.6 µM (active)
CCOc1ccc2[nH]c(=O)c(C(c3nnnn3CCOC)N3CCOCC3)cc2c1 (centres undefined) | – | 10 µM (active)
CCC(C(=O)NC1CCCC1)N(C(=O)c1snc(C(N)=O)c1N)c1ccc2c(c1)OCCO2 (centres undefined) | -17.9% (inactive) | –
CCOc1ccc(CNC(=O)C2CCC(=O)N2C2CCCC2)cc1OC (centres undefined) | -0.818% (inactive) | –
c1ccc(CCN2CCN=C2Cc2ccccc2)cc1 | 7.62% [at 11.4 µM] (inactive) | –
COc1ccccc1N1CCN(C(=O)CSc2nnc(-c3ccoc3C)o2)CC1 | -20.2% (inactive) | –
CCC(=O)c1ccc(OCC(O)CN2C(=O)NC(C)(C)C2=O)cc1 (centres undefined) | 6.49% (inactive) | –
COc1ccc2c(CC(=O)Nc3nnc(C4CC4)s3)coc2c1 | – | 25.1 µM (active)
C[C@@H]1O[C@@H](O[C@@H]2[C@@H](O)[C@H](OCCc3ccc(O)c(O)c3)O[C@H](CO[C@@H]3O[C@H](CO)[C@@H](O)[C@H](O)[C@H]3O)[C@H]2OC(=O)/C=C/c2ccc(O)c(O)c2)[C@H](O)[C@H](O)[C@H]1O | – | 2 µM (active)

Source: PubChem BioAssay AID893 (National Center for Advancing Translational Sciences (NCATS), 2007)
